Shown are actives, neighbours in structure and some others; about 4% of the full set was active somewhere.
GRIN3A LBD mod: modulators (binders) of human NR3A ligand-binding domain; Tm shift relative to glycine control, % at 25 µM; actives 2.5% (n = 340,000); NR3A LBD differential scanning fluorimetry, Tm shift; 0% = protein alone, 100% = glycine-bound protein; AID 1259313;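 active = melting temperature shift of at least 10% of the positive control shift, at one fixed dose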
ADAM10 inh: inhibitors of human ADAM10 | O14672 | actives 0.62% (n = 370,000) | inhibition, % at 7 µM | recombinant ADAM10, EDANS/DABCYL FRET peptide cleavage, 3 h;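 active = inhibition above a per-campaign cutoff equal to the mean of compounds falling between control-based bounds plus 3 SD, cut at about 20% in these data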
Target sequence (O14672 214-748 limits assumed): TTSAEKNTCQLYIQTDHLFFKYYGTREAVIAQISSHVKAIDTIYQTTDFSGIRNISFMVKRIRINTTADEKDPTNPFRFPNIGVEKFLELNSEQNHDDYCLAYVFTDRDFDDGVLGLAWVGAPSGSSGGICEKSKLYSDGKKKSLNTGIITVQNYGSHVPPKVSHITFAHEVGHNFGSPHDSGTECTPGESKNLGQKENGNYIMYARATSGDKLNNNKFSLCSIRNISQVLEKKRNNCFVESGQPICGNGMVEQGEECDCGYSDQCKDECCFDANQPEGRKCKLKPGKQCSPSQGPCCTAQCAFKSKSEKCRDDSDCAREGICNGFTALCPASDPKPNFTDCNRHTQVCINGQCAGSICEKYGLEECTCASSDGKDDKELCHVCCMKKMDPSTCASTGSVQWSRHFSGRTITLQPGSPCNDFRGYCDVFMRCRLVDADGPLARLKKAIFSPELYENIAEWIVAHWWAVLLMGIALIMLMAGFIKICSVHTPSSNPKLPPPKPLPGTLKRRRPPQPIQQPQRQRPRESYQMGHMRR
FAS TE block: FAS thioesterase (human) inhibition; P49327; recombinant FAS-TE, OMFH fluorogenic substrate, fluorescence endpoint; inhibition, % at 15 µM; actives 0.67% (n = 360,000); AID 602261;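 active = compounds whose normalised, plate-corrected inhibition of enzyme fluorescence in the single-dose primary screen is 50% or more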
ADAM17 inh: inhibitors of human ADAM17; AID 720648; P78536; inhibition, % at 6.95 µM; actives 0.83% (n = 370,000); recombinant ADAM17, EDANS/DABCYL FRET peptide cleavage;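 active = inhibition above the mean of compounds lying between control limits plus 3 SD, set per campaign, cut at about 8.5% in these data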
aDG glyco up: increases alpha dystroglycan glycosylation | Pro5-aDG cells, alpha-DG glycosylation AlphaScreen (IIH6); 0% Pro5, 100% B10-LARGE cell signal | activation, % at 10 µM | actives 0.22% (n = 360,000) | AID 624168;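 active = activation of at least 8% versus controls, or a plate z-score of at least 8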;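 also: Pro5 are CHO cells carrying HIG-tagged alpha-DG that lacks glycosylation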
A number is an active result; - = inactive; . = no result shown.

SMILES | GRIN3A LBD mod | ADAM10 inh | FAS TE block | ADAM17 inh | aDG glyco up
CC(C)Cc1ccc(C(C)C(=O)OCC(=O)c2c[nH]c3ccccc23)cc1 (configuration not stated) | 23 | - | - | - | -
CCOC(=O)C1=C(CC)OC(N)=C(C#N)C1c1ccc(OC)c(C)c1OC (configuration not stated) | - | - | - | - | -
COc1ccc2cc(C(=O)N/N=C/c3cc(OC)c(OC)c(OC)c3)[nH]c2c1 | 19 | - | - | - | -
CCOc1ccc(NC2=C(Cl)C(=O)N(C3CCCCC3)C2=O)cc1 | 16.8 | - | - | - | -
O=[N+]([O-])c1cccc2ccc(/C=C/c3ccc(F)cc3)nc12 | 24.4 | - | - | - | -
O=C(COC(=O)c1ccc(S(=O)(=O)N2CCCCC2)cc1)NCc1ccco1 | - | - | - | - | -
COc1ccc(-c2csc(-c3ccc(O)cc3)n2)cc1 | 23.8 | - | - | - | -
CCOC(=O)c1ccc(NC(=O)Nc2ccc3c4c(cccc24)C(=O)N3CC)cc1 | 17 | - | - | - | -
CCOc1ccc(-c2nnc3sc(COc4ccc(C)cc4)nn23)cc1 | - | - | - | - | -
CCOC(=O)c1c(-c2ccccc2)csc1NC(=O)/C(C#N)=C/c1ccc(OC)c(OC)c1 | - | - | - | - | -
Cc1ccc(N2C(=O)C3N=NN(CC(=O)N4N=C(c5ccccc5)CC4c4ccccc4)C3C2=O)cc1 (configuration not stated) | - | - | - | - | -
Cc1ccc(S(=O)(=O)N(CC(=O)N2CCC(C)CC2)Cc2ccccc2F)cc1 | 13 | - | - | - | -
Cc1cc(C)nc(NS(=O)(=O)c2ccc(NC(=O)Nc3ccccc3)cc2)n1 | 19 | - | - | - | -
Cc1cc(Cl)ccc1NC(=O)C(=O)N/N=C/c1ccc2c(c1)OCO2 | - | - | - | - | -
COc1cc(C(=O)Nc2sc(C)c(C)c2C(=O)O)cc(OC)c1OC | 15.5 | - | - | - | -
Cc1ccc(C)c(S(=O)(=O)NC(C)C(=O)Nc2ccc(-c3nc4ccccc4s3)cc2)c1 (configuration not stated) | 25 | - | - | - | -
O=C(Nc1cccc(C(=O)O)c1)Nc1ccc2c(c1)OCO2 | 24 | - | - | - | -
Cc1cc([N+](=O)[O-])ccc1-c1ccc(/C=N/NC(=O)c2ccc(Br)o2)o1 | 27 | - | - | - | -
COc1ccccc1NC(=O)c1ccc(CN(c2cc(Cl)ccc2C)S(=O)(=O)c2ccccc2)cc1 | - | - | - | - | -
O=C(COC(=O)[C@@H]1CCCN1S(=O)(=O)c1ccc(Cl)cc1)NC12CC3CC(CC(C3)C1)C2 | - | - | - | - | -
COc1ccc(Oc2cn[nH]c2-c2ccc(OCC(=O)NN)cc2O)cc1 | - | - | - | - | -
COc1ccc(NC(=S)NCCC2=CCCCC2)cc1OC | - | - | - | - | -
COC(=O)c1c(C)nn(-c2ccc(OC(F)(F)F)cc2)c1-c1snnc1C | - | - | - | - | -
NC(=S)N/N=C/c1c[nH]c2ccc(OCc3ccccc3)cc12 | 10.1 | . | - | . | -
Cc1ccc(/C=C2/NC(=O)N(Cc3ccccc3)C2=O)s1 | - | - | - | - | -
SMILES | GRIN3A LBD mod | ADAM10 inh | FAS TE block | ADAM17 inh | aDG glyco up
Cc1cccc(C(=O)Nc2nc(C)c(C(=O)Nc3ccc4c(c3)CCC4)s2)c1 | 28 | - | - | - | -
CCOc1cc(S(=O)(=O)Nc2ccc(Cl)cn2)ccc1F | 10.8 | - | - | - | -
Cc1ccc(NC(=O)c2ccc3snnc3c2)cc1 | - | - | - | - | -
O=C(COC(=O)/C=C/c1cccc(C(F)(F)F)c1)NC1CCS(=O)(=O)C1 (configuration not stated) | - | - | - | - | -
COc1ccc(NC(=O)c2n[nH]c(=O)c3ccccc23)cc1S(=O)(=O)N1CCCCC1 | 26 | - | - | - | -
CCC(CO)Oc1cc(NCc2ccc(C(C)(C)C)cc2)c2ncn(C(C)C)c2c1 (configuration not stated) | - | - | - | - | 5.2
CCOC(=O)C1=CN(Cc2cccc(-c3ccc(F)cc3)c2)S(=O)(=O)N(C)C1C (configuration not stated) | 13 | - | - | - | -
Nc1cccc(-c2nc3cc(S(=O)(=O)c4ccc5oc(-c6cccc(N)c6)nc5c4)ccc3o2)c1 | 24 | - | - | - | -
CCCOC(=O)c1ccc(NC(=O)/C=C/c2cccs2)cc1 | 28 | - | - | - | -
CC(=O)c1cc2c(cc1NC(=O)c1c(-c3ccccc3)noc1C)OCO2 | - | - | - | - | -
CCOc1ccccc1C(=O)Nc1cc(Cl)ccc1O | 15.7 | - | - | - | -
N#Cc1ccc(NC(=O)Nc2ccc(Cl)cc2)cc1 | 34 | - | - | - | -
Cn1cc(/C=C2\SC(=S)N(NC(=O)c3ccccc3Cl)C2=O)c2ccccc21 | 12 | - | - | - | -
COc1cc(N/N=C(\C)c2ccc(O)c(C)c2)nc(-c2ccccc2)n1 | 22 | - | - | - | -
CCOc1ccc(OCCC(=O)OCC(=O)Nc2cc(S(=O)(=O)N3CCOCC3)ccc2OC)cc1 | - | - | - | - | -
CC1CC(C)CN(C(=O)COC(=O)c2cccc([N+](=O)[O-])c2)C1 (configuration not stated) | - | - | - | - | -
CCOC(=O)CSc1nnc(Cc2ccccc2)n1-c1cccc(Cl)c1 | 733 | . | - | . | -
COc1cccc(C2C3=C(N=c4s/c(=C\c5cccc(O)c5)c(=O)n42)c2ccccc2CC3)c1OC (configuration not stated) | 31.1 | - | - | - | -
CC1CC(C)CN(c2ccc(-n3cnnn3)cc2[N+](=O)[O-])C1 (configuration not stated) | - | - | - | - | -
COCC(C)n1c(C)cc(C(=O)CSc2ncccn2)c1C (configuration not stated) | - | - | - | - | -
COc1ccccc1NC(=S)NCc1ccccn1 | - | - | - | - | -
CSc1nc2ccc(NC(=O)c3cc4ccccc4o3)cc2s1 | 19.4 | - | - | - | -
C=CCn1c(C)cc(C(=O)COC(=O)CNC(=O)c2ccccc2)c1C | 12.6 | - | - | - | -
Cc1[nH]n(-c2ccccc2)c(=O)c1C(c1ccc(O)c([N+](=O)[O-])c1)c1c(C)[nH]n(-c2ccccc2)c1=O | - | - | - | - | -
CC(C)NC(=O)C1(C)CCCN1C/C=C/c1ccccc1 (configuration not stated) | . | - | - | - | -
SMILES | GRIN3A LBD mod | ADAM10 inh | FAS TE block | ADAM17 inh | aDG glyco up
Cc1cc(NC(=O)CSc2nnc(-c3ccc([N+](=O)[O-])cc3)o2)no1 | - | - | - | - | -
CSc1ccccc1OCc1cc(C(=O)NCCN2CCCc3ccccc32)no1 | 12 | - | - | - | -
CCN(CC)C(=O)n1nc(C)c(CN2C(=O)c3ccccc3C2=O)c1C | - | - | - | - | -
CC(=O)Nc1ccc(Nc2nc(-c3ccccc3)nc3ccccc23)cc1 | 11.6 | - | - | - | -
NCC(=O)NCC(=O)NC1(C(=O)O)CCCC1 | - | - | - | - | -
C=CCNc1nc(-c2ccc(O)c(C(N)=O)c2)cs1 | - | - | - | - | -
O=S(=O)(Nc1ccccc1-c1ccccc1)c1ccccc1 | 14 | - | - | - | -
O=C(/C=C/Nc1ccc([N+](=O)[O-])cc1Br)c1cccc2ccccc12 | 13 | - | - | - | -

High-throughput results from PubChem BioAssay.
